The values that follow come from PubChem BioAssay AID1619 (SRMLSC, 2009).

Each structure is given as a SMILES string. Hit rate of the full screen: of about 220,000 compounds, about 830 (0.38%) were called active. The list is a sample of the results. Results with a measured potency or affinity are listed apart. A number with no mark means an inactive call.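 The calls were made as follows: active = compound inhibiting the enzyme by more than half at any dose during confirmatory dose-response retesting; inconclusive = strong single-dose inhibitors picked by rank but not retested; inactive = the rest.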

In this assay the target is Leucine aminopeptidase (Plasmodium falciparum (isolate 3D7)) (UniProt Q8IL11). The assay is described as follows: P. falciparum M17LAP inhibitors, primary screen, biochemical, fluorogenic H-Leu-NHMec substrate, 1536-well (AID 1619).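 Also: plate controls were full reaction with DMSO carrier for no effect and no enzyme background for full effect.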 The settings on record: recombinant M17LAP, H-Leu-NHMec fluorogenic kinetic assay; at 30 µM; hits give high values.
Chain of Leucine aminopeptidase (Plasmodium falciparum (isolate 3D7)) (Q8IL11 whole entry, looked up): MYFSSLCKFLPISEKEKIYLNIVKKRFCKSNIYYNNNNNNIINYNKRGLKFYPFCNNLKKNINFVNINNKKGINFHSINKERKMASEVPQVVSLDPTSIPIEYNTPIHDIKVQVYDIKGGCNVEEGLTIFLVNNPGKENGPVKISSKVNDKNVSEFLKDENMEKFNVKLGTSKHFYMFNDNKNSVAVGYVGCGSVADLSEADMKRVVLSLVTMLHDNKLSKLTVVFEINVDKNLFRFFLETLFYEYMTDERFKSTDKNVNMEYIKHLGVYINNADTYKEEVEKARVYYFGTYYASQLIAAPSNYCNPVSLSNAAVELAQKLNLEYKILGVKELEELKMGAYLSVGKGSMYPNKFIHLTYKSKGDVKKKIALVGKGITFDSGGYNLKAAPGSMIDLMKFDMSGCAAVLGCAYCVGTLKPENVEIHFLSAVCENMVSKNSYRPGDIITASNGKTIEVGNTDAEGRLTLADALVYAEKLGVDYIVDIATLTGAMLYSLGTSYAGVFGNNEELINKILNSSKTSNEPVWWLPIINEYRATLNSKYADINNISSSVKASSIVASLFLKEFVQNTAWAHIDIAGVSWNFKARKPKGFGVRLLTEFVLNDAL
One may read the inhibition as the relative decrease from the control value, in per cent. As to `CCC(=O)Nc1ccc(C(=O)NNC(=O)C(c2ccccc2)c2ccccc2)cc1`, the inhibition was 5.41%.
With `O=C(CNC(=O)c1ccc([N+](=O)[O-])cc1)N/N=C\c1ccc(OC(=O)c2ccccc2)cc1` the figure was -2.63%.
With `COc1ccc(S(=O)(=O)NCCc2ccccc2)cc1` the figure was -1.2%; with `Cc1nn(C)cc1/C=N/NC(=O)Cn1cncn1`, 0.36%.
In the case of `C=CCN1C(=O)CC(C(=O)NC)SC1=Nc1ccc(C(=O)OCC)cc1` (stereo not drawn), the inhibition is 4.4%.
Take `CC(=O)Nc1c(C(=O)N2CCN(c3ccccn3)CC2)cnn1-c1ccc(C)cc1`: the inhibition was 11%.
As to `CC1=CC(C)C2C(=O)N(O)C(=O)C2C1` (stereo not drawn), the inhibition was 1.69%.
Take `CN(c1ccc(F)cc1)S(=O)(=O)c1ccc(Cl)c(C(=O)OCC(=O)NCc2ccco2)c1`: the inhibition was 4.4%.
On to `COc1ccc(Nc2nc3ccccc3nc2NS(=O)(=O)c2cccs2)cc1`, for which the inhibition is 9.26%.
As for `COc1ccc(S(=O)(=O)/N=C2/NC(=O)/C(=C\c3ccco3)S2)cc1`, the figure is 22.2%; as for `NC1=NC(=O)/C(=C\c2ccco2)S1`, 25.9%.
Take `COc1ccc(NS(=O)(=O)c2cccs2)c(OC)c1`: the inhibition is -8.72%.
Turning to `O=C1CN(C(=O)CCN2CCOCC2)C(c2ccccc2)c2cc(Br)ccc2N1` (stereo not drawn), the inhibition was 8.27%.
In the case of `Cc1cc(C=O)c(C)n1-c1ccc(Cl)c(C(=O)O)c1`, the inhibition is 14.1%.
For `Cc1cc(/C=C2/C(=O)NN(c3ccccc3)C2=O)c(C)n1-c1ccc(O)cc1`, the inhibition was -3.4%.
For the molecule `CCCC(C)c1nnc(NC(=O)C(=O)OCC)s1` (stereo not drawn), the inhibition was 2.47%.
In the case of `O=C(NC(=S)NNS(=O)(=O)c1ccc(Cl)cc1)c1cccnc1`, the inhibition was 20%.
As for `O=C(NC(=S)NNS(=O)(=O)c1ccccc1)c1ccc([N+](=O)[O-])cc1`, the figure is 21.4%; as for `O=C(NNS(=O)(=O)c1ccccc1)c1cccnc1`, 1.34%; as for `O=C(NNC(=S)NC(=O)c1ccccc1[N+](=O)[O-])c1ccccc1[N+](=O)[O-]`, 51.9%.
As for `CCOC(=O)C1C(=O)C=C(Nc2ccccc2F)CC1c1ccccc1` (stereo not drawn), the figure is 10.8%; as for `CCOC(=O)C(C(=O)OCC)N(C#N)c1nc(OC)nc(N(C)C)n1`, 3.46%; as for `O=Cc1cccc(Oc2ncccn2)c1`, 3.35%.
As to `CCOC(=O)N1CCC(Nc2c(NCCCN(CC)CC)c(=O)c2=O)CC1`, the inhibition was -6.21%.
As for `O=C1CCC(=O)N1c1cccc(OS(=O)(=O)c2ccccc2)c1`, the figure is 10.4%; as for `Cc1cc(C(F)(F)F)n2nc(-c3cnn(C)c3C(F)(F)F)c(Br)c2n1`, 4.73%; as for `COC(=O)[C@H](Cc1ccccc1)NC(=O)NCc1cccs1`, 7.7%.
Turning to `O=C(NCc1ccccc1)N[C@@H](Cc1ccccc1)C(=O)O`, the inhibition was 27.9%.
As for `NS(=O)(=O)c1ccc(NC(=O)N[C@@H](Cc2ccccc2)C(=O)O)cc1`, the inhibition is 9.55%.
As for `O=C(Cc1ccccc1)N[C@@H](Cc1ccc(O)cc1)C(=O)O`, the figure is 7.55%; as for `COc1ccccc1Nc1nc2ccc(C)cc2cc1C#N`, 5.31%.
With `COc1ccc(N2CCN(c3nc4ccccc4n3CC(=O)c3ccccc3)CC2)cc1` the figure was 12.7%; with `Cc1ccc(S(=O)(=O)/C=C2\NC(=O)CS2)cc1`, 34.6%.
As for `O=C1CS/C(=C/C(=O)c2cccc(Cl)c2)N1`, the figure is 16%; as for `O=C(O)c1ccc(/C=N/NC(=O)c2cc(-c3cccs3)nc3ccccc23)cc1`, -43.1%.
As for `CC1CCC(N2CCN(c3ncccn3)CC2)CC1` (stereo not drawn), the inhibition is 1.15%.
Take `Cc1ccc(-c2cc(-c3ccccc3C)[nH]n2)c(O)c1`: the inhibition is 9.91%.
As for `Cc1ccc(O)c(-c2cc(-c3ccccc3C)[nH]n2)c1`, the inhibition is -1.23%.
For `Cc1ccc(NC(=O)CSC2=C(C#N)C(c3ccco3)C3=C(CC(C)(C)CC3=O)N2)cc1` (stereo not drawn), the inhibition is 1.21%.
Take `C=C(C)C(=O)Oc1ccc(N2C(=O)CCC2=O)cc1`: the inhibition is 15.3%.
Take `O=C(CSc1nc2ccccc2c(=O)n1CCCN1CCOCC1)Nc1cccc(S(=O)(=O)N2CCCCCC2)c1`: the inhibition is -0.76%.
Consider `CCOc1ccccc1NC(=O)N1CCN(S(C)(=O)=O)CC1`, for which the inhibition was -3.49%.
Take `CCn1cc(CNC(=O)/C=C/c2cnn(C)c2)c(C)n1`: the inhibition is -7.7%.
Turning to `O=[N+]([O-])c1cccc(-c2ccn[nH]2)c1`, the inhibition was 0.95%.
Turning to `O=c1cc(O)c(-c2ccc(Cl)c(Cl)c2)c(Cl)[nH]1`, the inhibition was 4.59%.
On to `Clc1ccc(-c2n[nH]c3c2CCC3)cc1Cl`, for which the inhibition is -3.59%.
With `Nc1cc(-c2cccc([N+](=O)[O-])c2)[nH]n1` the figure was 10.1%; with `Cc1ccc([N+](=O)[O-])cc1S(=O)(=O)N1CCCCC1C(=O)O` (stereo not drawn), 11.7%; with `COc1cccc(CN2CCN(C(=O)CC(C)C)CC2)c1`, -2.21%.
Turning to `O=C1CNC(=O)/C(=C/c2ccco2)N1`, the inhibition was 6.62%.
As to `Cc1cc(/C=N/Nc2ccc([N+](=O)[O-])cn2)c(C)n1-c1ccccc1`, the inhibition was 9.51%.
With `Cc1ccc(-n2c(C)cc(/C=N/Nc3ccc([N+](=O)[O-])cn3)c2C)cc1` the figure was -7.78%.
With `Cc1ccnc2nc(C(=O)NCc3cccs3)nn12` the figure was -0.8%.
Turning to `NS(=O)(=O)c1ccc(CCNC(=O)C2CCN(S(=O)(=O)c3c(Cl)cccc3Cl)CC2)cc1`, the inhibition is 1.28%.
With `Cc1cc(C)cc(N(CC(=O)Nc2ccccc2C(=O)N2CCOCC2)S(C)(=O)=O)c1` the figure was -5.57%; with `CC#CCC(CC#CC)c1nc2ccccc2c(=O)n1N`, -1.78%; with `Cc1ccc(-c2noc(CCC(=O)NC3CCCc4ccccc43)n2)cc1` (stereo not drawn), -3.35%.
As for `Cc1ccc(Cn2ccc(NC(=O)c3cc(C)on3)n2)cc1`, the inhibition is -2.56%.
As for `Cc1ccc(Cn2ccc(NC(=O)c3cc(C4CC4)on3)n2)cc1`, the inhibition is 1.62%.
Take `Cc1c(NC(C)c2ccccc2O)c(=O)n(-c2ccccc2)n1C` (stereo not drawn): the inhibition is 3.02%.
With `C/C(=C\C(=O)c1ccc(Br)cc1)Nc1ccc(Cl)cc1`, the inhibition is -7.69%.
Consider `COc1nccnc1NS(=O)(=O)c1ccc(N=Cc2c(C)[nH]n(-c3ccc(Cl)cc3)c2=O)cc1`, for which the inhibition was 38.5%.
As for `CCc1nnc(NS(=O)(=O)c2ccc(NS(=O)(=O)c3ccc(NC(C)=O)cc3)cc2)s1`, the figure is 35.4%; as for `CCc1nnc(NS(=O)(=O)c2ccc(N3C(=O)c4ccc(C(=O)O)cc4C3=O)cc2)s1`, 3.4%.
As for `COc1ccc(C(=O)Nc2ccc(S(=O)(=O)Nc3nccnc3OC)cc2)cc1OC`, the inhibition was 16.3%.
On to `Cc1cc(C)nc(NS(=O)(=O)c2ccc(N=Cc3c(C)[nH]n(-c4ccccc4)c3=O)cc2)n1`, for which the inhibition is 6.98%.
With `Cc1[nH]n(-c2ccccc2)c(=O)c1C=Nc1ccc(S(=O)(=O)Nc2nccs2)cc1` the figure was 3.82%; with `Cc1ccc(-n2[nH]c(C)c(C=Nc3ccc(S(=O)(=O)Nc4nccs4)cc3)c2=O)cc1C`, -8.94%.
Turning to `CCc1nnc(NS(=O)(=O)c2ccc(N=Cc3c(C)[nH]n(-c4ccc(Cl)cc4)c3=O)cc2)s1`, the inhibition is 45.4%.
As for `O=C(CN1CCOCC1)Nc1ccccc1-c1ccccc1`, the figure is -4.42%; as for `CCOc1ccccc1N1CCN(C(=O)c2c(C)noc2C)CC1`, -5.81%.
As for `CCC1CCCN1Cn1cnc2c([nH]c3ccc(C)cc32)c1=O` (stereo not drawn), the inhibition was 0.76%.
On to `CCCc1nnc(NC(=O)CCC(=O)NCc2ccc(OC)cc2)s1`, for which the inhibition is 13.8%.
Regarding `CCCCOc1ccccc1Cn1c(=O)oc2ccc(C)cc21`, the inhibition was -14.1%.
With `O=C(CSc1ncccn1)n1c2c(c3ccccc31)CCCC2` the figure was 0.07%; with `Cc1nc2ccccc2c2c1C(=O)N(C1CCCCCCC1)C2=O`, -2.77%.
With `CN1C(=O)CSc2ccc(NC(=O)N3CCN(c4ccccc4)CC3)cc21`, the inhibition is -3.56%.
`CC1CN(C(=O)c2ccc(N3CCCCC3)c([N+](=O)[O-])c2)CC(C)O1` (stereo not drawn): the inhibition is 8.04%.
With `Cc1noc(NS(=O)(=O)c2ccc(NC(=O)c3cnc4n(c3=O)CCS4)cc2)c1C` the figure was 36%.
In the case of `CCOc1cc(/C=N/NC(=S)Nc2ccccc2C(F)(F)F)ccc1OCC(=O)N1CCOCC1`, the inhibition is 0.32%.
As to `Cc1cc(-c2nc(-c3ccc(C(C)(C)C)cc3)no2)no1`, the inhibition is 2.57%.
`COCCCNC(=O)c1ccc(C2SCC(=O)N2Cc2ccco2)cc1` (stereo not drawn): the inhibition is 9.82%.
`COc1cc(SC)ccc1C(=O)NCc1ccc(C)cc1`: the inhibition was -9.45%.
With `CCc1nnc(NS(=O)(=O)c2ccc(N3C(=O)c4ccccc4C3=O)cc2)s1`, the inhibition is 19.2%.
As to `CCc1nnc(NS(=O)(=O)c2ccc(N=CC3=C(O)CC(C)(C)CC3=O)cc2)s1`, the inhibition was 37.1%.
For `COc1cccc(/C=C2/NC(=O)NC2=O)c1OCC(=O)Nc1ccccc1`, the inhibition was 1.46%.
With `Cc1ccnc2nc(C(=O)OCCOc3ccc(F)cc3)nn12` the figure was -4.95%.
Regarding `Cc1ccc(OCC(=O)Nc2cc(C(=O)O)cc(C(=O)O)c2)cc1C`, the inhibition is -17.5%.
Turning to `Cc1ccc(OCC(=O)Nc2cccc(O)c2)cc1C`, the inhibition was 17.6%.
With `N#Cc1cc2c(nc1SCC(O)CS(=O)(=O)Cc1ccccc1)CCCC2` (stereo not drawn) the figure was 22.9%; with `Cc1cc(C)c(C#N)c(SCCS(=O)(=O)Cc2ccccc2)n1`, -2.33%.
As for `COC(=O)N/N=C/c1cccc(OCCSc2ccc(Cl)cc2)c1`, the figure is 11.2%; as for `C/C(=N\NC(=O)Cc1ccc(F)cc1)c1ccc(O)cc1`, 6.85%.
Turning to `C/C(=N\NC(=O)COc1ccccc1)c1ccc(O)cc1`, the inhibition was 16.8%.
With `C/C(=N\NC(=O)Cc1c[nH]c2ccccc12)c1ccc2ccccc2c1` the figure was -0.21%.
For the molecule `COc1cc(/C(C)=N/NC(=O)CSc2nc3ccccc3[nH]2)ccc1O`, the inhibition was 8.45%.
On to `C/C(=N\NC(=O)Cc1cccn1C)c1ccc2ccccc2c1`, for which the inhibition is 32.5%.
Turning to `COc1cc(/C(C)=N/NC(=O)CSc2nnc(C)s2)ccc1O`, the inhibition was -1.63%.
